In the library only some 1% were active in any assay of this set; here they are far more common.
FadD28 binding: M. tuberculosis FadD28 bisubstrate binding inhibition | 360,000 compounds, 0.22% hits | AID 588549 | FadD28 bisubstrate probe binding, fluorescence polarization | inhibition, % at 12.5 µM; in the data active = inhibition above about 8.5%, passing the limit was not always enough; inconclusive = no clear call, values can overlap the other calls
SSB-PriA inh: K. pneumoniae PriA-SSBct interaction inhibition; AlphaScreen SSBct-PriA binding, biotinylated peptide; inhibition, % at 33 µM; 430,000 compounds, 0.6% hits; AID 1272365; in the data active = inhibition mostly above about 37%, no sharp cut-off; inactive = mostly below about 20%;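 also: plate controls were negative control peptide for no effect and reference peptide for full effect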
Mtb hypoxia inh: inhibitors of hypoxia-regulated fluorescent reporter in Mycobacterium tuberculosis. M. tuberculosis hypoxia-regulated fluorescent reporter, fluorescence. fluorescence inhibition, % (concentration not given with the values). 300,000 compounds, 0.1% hits; in the data active = fluorescence inhibition mostly above about 23%, no sharp cut-off; inactive = mostly below about 17%
TcdB GH inh: inhibitors of Clostridioides difficile toxin B glycohydrolase; inhibition, % at 9.99 µM; 350,000 compounds, 0.24% hits; AID 652162; TcdB glycohydrolase enzymatic assay, plate reader; in the data active = inhibition above about 10%
Target sequence (P18177 whole entry, looked up): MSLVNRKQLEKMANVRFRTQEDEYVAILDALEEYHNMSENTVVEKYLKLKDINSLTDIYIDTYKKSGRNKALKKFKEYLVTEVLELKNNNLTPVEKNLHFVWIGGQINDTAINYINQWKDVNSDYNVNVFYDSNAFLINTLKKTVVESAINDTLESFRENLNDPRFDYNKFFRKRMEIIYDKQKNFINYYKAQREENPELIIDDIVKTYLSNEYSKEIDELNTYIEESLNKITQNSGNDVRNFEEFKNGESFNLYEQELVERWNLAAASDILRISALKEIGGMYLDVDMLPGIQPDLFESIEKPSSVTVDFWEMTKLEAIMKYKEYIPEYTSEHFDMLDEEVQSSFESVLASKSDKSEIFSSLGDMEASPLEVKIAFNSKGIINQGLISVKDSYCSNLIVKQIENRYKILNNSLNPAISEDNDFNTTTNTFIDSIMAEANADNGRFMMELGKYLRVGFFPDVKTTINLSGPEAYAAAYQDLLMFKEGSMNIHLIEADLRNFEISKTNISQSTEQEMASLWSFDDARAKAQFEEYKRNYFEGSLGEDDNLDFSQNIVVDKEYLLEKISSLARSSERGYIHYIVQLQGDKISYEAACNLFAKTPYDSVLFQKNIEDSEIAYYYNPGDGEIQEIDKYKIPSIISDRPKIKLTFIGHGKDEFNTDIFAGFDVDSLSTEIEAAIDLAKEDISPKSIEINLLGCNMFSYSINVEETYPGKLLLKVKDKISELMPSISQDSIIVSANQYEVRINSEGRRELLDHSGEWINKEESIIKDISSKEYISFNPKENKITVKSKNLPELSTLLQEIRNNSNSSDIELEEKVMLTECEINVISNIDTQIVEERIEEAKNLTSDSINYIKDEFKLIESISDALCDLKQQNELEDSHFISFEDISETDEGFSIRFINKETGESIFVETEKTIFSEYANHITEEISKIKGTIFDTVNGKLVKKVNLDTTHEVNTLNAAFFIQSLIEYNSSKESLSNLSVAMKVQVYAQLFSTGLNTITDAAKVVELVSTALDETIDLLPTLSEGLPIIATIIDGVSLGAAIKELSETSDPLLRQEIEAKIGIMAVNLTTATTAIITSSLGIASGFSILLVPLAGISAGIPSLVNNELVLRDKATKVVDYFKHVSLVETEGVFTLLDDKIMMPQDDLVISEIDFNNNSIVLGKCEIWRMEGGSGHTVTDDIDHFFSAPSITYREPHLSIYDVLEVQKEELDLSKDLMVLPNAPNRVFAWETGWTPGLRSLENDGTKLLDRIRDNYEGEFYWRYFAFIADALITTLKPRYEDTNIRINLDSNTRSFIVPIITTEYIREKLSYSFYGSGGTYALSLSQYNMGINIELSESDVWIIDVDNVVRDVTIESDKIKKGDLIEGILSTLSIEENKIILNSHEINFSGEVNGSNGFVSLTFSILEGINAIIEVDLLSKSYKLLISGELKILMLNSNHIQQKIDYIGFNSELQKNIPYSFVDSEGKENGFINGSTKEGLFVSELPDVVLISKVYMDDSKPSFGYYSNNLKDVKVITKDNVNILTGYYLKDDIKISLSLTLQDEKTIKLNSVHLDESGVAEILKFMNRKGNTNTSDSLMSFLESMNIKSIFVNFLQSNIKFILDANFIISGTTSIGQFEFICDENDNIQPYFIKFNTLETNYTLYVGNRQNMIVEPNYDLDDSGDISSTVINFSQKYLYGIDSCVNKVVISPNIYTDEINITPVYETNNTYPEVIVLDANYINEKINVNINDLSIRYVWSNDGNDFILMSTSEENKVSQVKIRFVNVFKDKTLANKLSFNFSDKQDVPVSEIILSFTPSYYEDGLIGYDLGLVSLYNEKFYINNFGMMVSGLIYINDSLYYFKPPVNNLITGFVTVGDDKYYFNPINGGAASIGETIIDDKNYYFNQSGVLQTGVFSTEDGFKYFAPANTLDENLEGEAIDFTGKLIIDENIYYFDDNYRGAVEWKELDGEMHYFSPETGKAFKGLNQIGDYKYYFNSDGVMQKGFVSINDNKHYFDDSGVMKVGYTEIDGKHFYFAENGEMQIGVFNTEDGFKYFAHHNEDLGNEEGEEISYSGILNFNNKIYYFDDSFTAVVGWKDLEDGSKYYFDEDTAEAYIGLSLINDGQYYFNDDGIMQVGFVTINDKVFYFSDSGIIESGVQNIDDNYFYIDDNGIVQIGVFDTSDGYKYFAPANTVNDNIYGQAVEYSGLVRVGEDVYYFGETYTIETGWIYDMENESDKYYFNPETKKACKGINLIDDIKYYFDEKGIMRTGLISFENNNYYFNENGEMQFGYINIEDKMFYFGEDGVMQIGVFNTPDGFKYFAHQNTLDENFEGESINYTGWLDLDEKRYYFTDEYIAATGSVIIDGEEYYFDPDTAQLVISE
PrP 5UTR inh: suppresses PrP 5' UTR mRNA reporter expression; inhibition, % (no concentration beside the values); cell-based PrP 5' UTR mRNA reporter, plate reader; 340,000 compounds, 0.35% hits; AID 488862; in the data active = inhibition above about 52%; also: 0 = median of the neutral control wells
BioA inh: blocks M. tuberculosis BioA enzyme activity; inhibition, % at 9.99 µM; purified M. tuberculosis BioA enzyme, plate reader; 360,000 compounds, 0.096% hits; in the data active = inhibition above about 40%; inconclusive = no clear call, values can overlap the other calls
Active calls of the source: *; ? = inconclusive; . = no result shown; + = active, no number; ! = repeats disagree.

SMILES | FadD28 binding | SSB-PriA inh | Mtb hypoxia inh | TcdB GH inh | PrP 5UTR inh | BioA inh
COc1ccc(S(=O)(=O)N2CCC(C(=O)N[C@@H](C)C(=O)NCc3ccccn3)CC2)cc1 | -0.7 | . | . | 0.2 | . | 4.9
O=c1[nH]c2ccccc2n1CCCN1CCCCC1 | 2.3 | -8.3 | 8.2 | 0.6 | 0.8 | .
CCCN(CC(=O)Nc1ccccc1C)C(=O)C1CC(=O)N(c2cccc(C)c2C)C1 (stereo unspecified) | -0.8 | -0.1 | 3.7 | 0.5 | -9.3 | .
CC(=O)C(=Nc1ccccc1Cl)NNc1ccc(Cl)cc1 | -2.6 | 49.9* | -85.6 | . | -24.8 | -0.8
O=C(NCCc1ccccn1)c1ccc(NS(=O)(=O)c2ccc(F)cc2)cc1 | -1.9 | -5.2 | -1.5 | 0.0 | -0.6 | 0.5
O=C(NC(=S)NNC(=O)c1cnccn1)c1ccc(F)cc1 | -2.3 | 42.0* | 1.2 | -0.4 | -20.2 | .
CN1CCN(c2cc(N3CCc4ccccc4C3)c(F)cc2[N+](=O)[O-])CC1 | -1.3 | 40.6* | -7.1 | . | 0.0 | .
COc1ccc(S(=O)(=O)N=C2NC(=O)/C(=C\c3ccco3)S2)cc1 | . | -0.3 | . | . | . | .
O=C(N/N=C/c1cccc2nccnc12)c1ccncc1 | -1.6 | + | . | 0.2 | . | 0.4
O=C(C[C@@H]1C=C[C@H](NC(=O)CCN2CCCCC2)[C@@H](CO)O1)Nc1ccccc1 | . | . | . | -0.5 | . | .
CN(C)/C=C(\C#N)C(=O)Nc1ccc(O)cc1F | 0.0 | -6.3 | 11.1 | 18.9* | -17.1 | .
CC1(C)OC(=O)CC1C(=O)Nc1nc(-c2ccccn2)cs1 (stereo unspecified) | . | 104.0* | . | . | . | .
O=C(CSc1nnc(-c2ccc(F)cc2)o1)N1CCCCC1 | -4.1 | -11.6 | 45.8* | -1.8 | -36.4 | .
CCOCCOC(=O)c1[nH]c2c(c1C)C(=O)CC(c1cc(OC)c(OC)c(OC)c1)C2 (stereo unspecified) | -1.4 | -7.8 | 14.9 | 3.4 | -0.6 | 14.7
Cc1cc2cc(CNC(=S)Nc3ccccc3)ccc2n1C | . | 66.4 | . | . | . | .
CC1CN(C(=O)/C=C/c2ccc3c(c2)OCO3)CC(C)O1 (stereo unspecified) | -0.6 | -3.6 | 91.1* | . | -9.4 | -0.7
CC1CCCN(C(=O)CSc2nnc(-c3ccc(O)cc3)o2)C1 (stereo unspecified) | -2.2 | -17.1 | 17.6 | -1.4 | -24.6 | 0.3
COc1ccc(CC(=O)NNC(=S)NC(=O)c2cccnc2)cc1 | -1.7 | -5.5 | -31.5 | 14.8* | -15.9 | 0.4
O=C(O)c1cccc(N/N=C/c2cc(Br)cc(Br)c2O)c1 | 27.5* | . | . | . | -17.1 | 9.3
Cc1ccnc2nc(C(=O)Nc3nc(-c4ccccn4)cs3)nn12 | -2.9 | 71.8* | -17.8 | 7.3 | -0.4 | .
Fc1ccc(N=C2NN=C(c3cc(F)ccc3F)CS2)cc1 | -2.0 | 50.0* | 5.1 | 0.7 | -61.0 | .
COc1ccc(C(=O)Nc2cc(C)nn2-c2nc3c(cnn3-c3ccc(F)cc3)c(=O)[nH]2)cc1OC | . | 53.0* | . | . | . | .
O=C(Nc1ccc(Cl)c([N+](=O)[O-])c1)c1cccn(Cc2cccc(F)c2)c1=O | . | 9.0 | . | . | . | .
Cc1ccc(-c2cc(=O)n(CC(=O)N(C)C3CCCCC3)cn2)cc1 | . | -10.0 | . | . | . | .
CCn1ccnc1CN(C)C(=O)c1cc(COc2ccc(OC)c3ccccc23)on1 | 0.8 | 39.4* | -0.4 | 1.8 | -23.1 | 2.6
SMILES | FadD28 binding | SSB-PriA inh | Mtb hypoxia inh | TcdB GH inh | PrP 5UTR inh | BioA inh
O=C(N/N=C/c1cccc2cccnc12)c1ccccc1O | -0.5 | + | . | -0.4 | -10.5 | -0.7
Cc1cc(C)cc(-n2nnnc2SCC(=O)Nc2nc(-c3ccc(F)cc3)cs2)c1 | -3.8 | -9.6 | 2.2 | -0.4 | -23.1 | -0.6
NS(=O)(=O)c1ccc(CCNC(=O)COC(=O)C2CCCN2C(=O)c2cccs2)cc1 (stereo unspecified) | -3.6 | -9.2 | 16.2 | . | -27.2 | 3.1
O=C(NCC(=O)N1CCCC1C(=O)O)OC1CCCCC1 (stereo unspecified) | -3.8 | -1.3 | . | . | 4.0 | -1.0
CC(Sc1nnnn1-c1cccc(F)c1)C(=O)NC1CCCC1 (stereo unspecified) | -0.2 | -8.5 | -8.0 | 2.7 | -14.3 | -0.4
COc1cc(OC)c2c(-c3ccccc3)cc(=O)oc2c1C(CCN1CCN(c2ccccc2)CC1)c1ccc(N(C)C)cc1 (stereo unspecified) | -1.5 | 55.0* | -0.4 | 1.8 | -0.3 | 0.4
O=c1c(NCc2ccc(Cl)cc2)nccn1-c1cccc(C(F)(F)F)c1 | . | 54.0* | . | . | . | .
Cc1nn(C2CC(O)C(O)C(CO)O2)c(=O)[nH]c1=O (stereo unspecified) | -2.6 | -5.5 | . | 12.9* | -11.1 | .
NC(=NOC(=O)c1ccc([N+](=O)[O-])cc1)c1ccccn1 | . | -3.5 | -3.8 | . | . | .
CCOC(=O)[C@]12CCCC=C1N(Cc1ccco1)C(=O)[C@H](CC(=O)NCCCCc1ccccc1)C2 | . | . | . | 1.4 | . | .
CC(=O)C(=NNc1ccc(Cl)cc1Cl)Sc1cccc2cccnc12 | . | 72.7* | 8.0 | . | . | .
O=C(CSc1ncc(-c2ccc(F)cc2)n1Cc1ccco1)Nc1ccc2c(c1)OCO2 | 0.2 | 29.9 | 5.9 | . | -61.1 | 0.7
C[C@@H]1CN([C@H](C)CO)C(=O)c2cc(NC(=O)CCCN(C)C)ccc2O[C@@H]1CN(C)Cc1ccc(-c2ccccc2)cc1 | . | . | . | 0.1 | . | -2.9
Cc1ccc(C(=O)N/C(=C\c2ccco2)C(=O)NCCCn2ccnc2)cc1 | 1.9 | 102.6* | -2.9 | . | -4.4 | .
COc1ccc(C)cc1NC(=O)Cn1c(=O)oc2ccccc21 | ? | 2.8 | . | -1.4 | -4.5 | -1.5
Cc1cc(SCC(=O)N/N=C/c2ccco2)nc2ccccc12 | -1.0 | . | . | 14.1* | -15.0 | .
C[C@@H]1CN([C@H](C)CO)C(=O)Cc2cc(NC(=O)NC3CCCCC3)ccc2O[C@@H]1CN(C)Cc1ccc(Cl)c(Cl)c1 | . | . | . | 0.1 | . | -2.8
CC1CCN(c2oc(-c3ccccc3Cl)nc2C#N)CC1 | 0.2 | 48.7* | . | . | -40.3 | 4.3
COc1cccc(-c2nc(CS(=O)CC(=O)NC(C)CCc3ccccc3)c(C)o2)c1 (stereo unspecified) | -3.3 | -12.0 | -12.4 | 0.5 | -3.9 | -1.5
O=C(NC(=S)NCc1nc2ccccc2[nH]1)c1ccccc1F | 8.9* | -24.2 | 10.6 | 3.3 | -131.1 | .
Cc1cc(NC(=O)c2ccc(C)c([N+](=O)[O-])c2)no1 | -1.1 | 5.9 | -5.8 | 0.1 | -15.2 | .
Cc1ccc(-c2c(C(=O)O)c(C(=O)O)c3n2CSC3)cc1 | -1.7 | 72.8* | 14.6 | 0.6 | -8.9 | 1.1
Cc1cc2cc(CNC(=S)Nc3ccc(OC(F)(F)F)cc3)ccc2n1C | -0.1 | 62.2* | 5.8 | 0.4 | -5.8 | 0.8
c1cnc2c(c1)ccc1cccnc12 | -3.2 | 101.7* | . | 1.9 | 2.1 | -1.4
COc1cc(NC(=O)CN2C(=O)NC(c3ccccc3)(c3ccccc3)C2=O)cc(OC)c1 | -15.4 | 44.5* | . | 1.6 | -34.7 | -1.9
SMILES | FadD28 binding | SSB-PriA inh | Mtb hypoxia inh | TcdB GH inh | PrP 5UTR inh | BioA inh
CSc1ccccc1NC(=O)C1=CC(c2ccc(C)cc2)=NS(=O)(=O)N1C | -0.9 | 31.3 | 4.2 | 29.1* | -7.8 | -1.7
CN(C)c1ccc(S(=O)(=O)N2CCCCC2)cc1NC(=O)CCNC(=O)c1ccccc1Cl | -0.3 | 9.4 | 23.5* | 3.4 | -18.5 | -0.4
CN1CCN(c2cc(-c3cc(O)c4ncccc4c3)ccn2)CC1 | -0.6 | 66.8* | 11.5 | -44.3 | 4.5 | 2.5
COc1ccccc1-n1c(SCC(=O)O)nc2c(sc(=S)n2-c2ccc(C)c(C)c2)c1=O | -0.1 | -2.9 | -2.2 | 11.2* | -28.6 | .
CC(=NNC(=O)c1ccccc1O)C1C(=O)c2ccccc2C1=O | . | 3.8 | 10.0 | . | . | .
O=S(=O)(c1ccc2c(c1)OCCO2)N1CCC(n2nnc3cc(C(F)(F)F)ccc32)CC1 | -19.3 | -5.0 | 5.7 | . | 1.4 | 1.2

Bioassay records from PubChem BioAssay.
